# Data: PubChem BioAssay (NCI)
# Where “and” joins values, the source holds several entries; their conditions need not be identical. Identical values can stand only once. Compounds without any hit were thinned out: in the full panel of roughly 83,000, 20% have a hit.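 Activity criterion: percent growth below 10, measured after cells in 96-well plates were exposed to a single compound concentration for 48 hours.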 Calls of active or inactive are those of the source.
# Assays:
# Experiment in all cases: NCI-60 one-dose screen, 48 h (100 = growth as untreated, 0 = no growth, -100 = all killed)
# NCI-H23 lung = conditions: 10 µM unless noted
# NCI-H226 lung = conditions: 10 µM unless noted
# NCI-H322M lung = conditions: 10 µM unless noted
# HOP-62 NSCLC = conditions: 10 µM unless noted
# NCI-H460 lung = conditions: 10 µM unless noted
# HOP-92 NSCLC = conditions: 10 µM
# NCI-H522 lung = conditions: 10 µM
# A549/ATCC NSCLC = conditions: 10 µM unless noted
# 786-0 renal = conditions: 10 µM unless noted
# COLO 205 colon = conditions: 10 µM unless noted
# DU-145 prostate = conditions: 10 µM unless noted
# K-562 leukemia = conditions: 10 µM unless noted
# MALME-3M melanoma = conditions: 10 µM unless noted
# MDA-MB-231 breast = conditions: 10 µM unless noted
# RXF 393 renal = conditions: 10 µM unless noted
# SF-268 CNS = conditions: 10 µM unless noted
# SF-295 CNS = conditions: 10 µM unless noted
# SF-539 CNS = conditions: 10 µM unless noted
# UACC-257 melanoma = conditions: 10 µM unless noted
# M14 melanoma = conditions: 10 µM unless noted
Compound,growth (NCI-H23 lung),growth (NCI-H226 lung),growth (NCI-H322M lung),growth (HOP-62 NSCLC),growth (NCI-H460 lung),growth (HOP-92 NSCLC),growth (NCI-H522 lung),growth (A549/ATCC NSCLC),growth (786-0 renal),growth (COLO 205 colon),growth (DU-145 prostate),growth (K-562 leukemia),growth (MALME-3M melanoma),growth (MDA-MB-231 breast),growth (RXF 393 renal),growth (SF-268 CNS),growth (SF-295 CNS),growth (SF-539 CNS),growth (UACC-257 melanoma),growth (M14 melanoma)
NC(Cc1c[nH]c2ccccc12)C(=O)O (centres undefined),106% (inactive) and 108% (inactive),90.6% (inactive) and 103% (inactive),98.8% (inactive) and 111% (inactive),64.3% (inactive) and 96.3% (inactive),105% (inactive) and 101% (inactive),75.5% (inactive),86% (inactive) and 93.1% (inactive),113% (inactive) and 97.8% (inactive),69.5% (inactive) and 99.7% (inactive),117% (inactive) and 103% (inactive),103% (inactive) and 113% (inactive),136% (inactive) and 101% (inactive),118% (inactive) and 96.3% (inactive),104% (inactive) and 97.1% (inactive),91.4% (inactive) and 103% (inactive),105% (inactive) and 101% (inactive),99.4% (inactive) and 102% (inactive),93.8% (inactive) and 96.8% (inactive),66.9% (inactive) and 94% (inactive),93.2% (inactive) and 98.4% (inactive)
Nc1cc(N)c(N)cc1N,-66% (active),93.9% (inactive),107% (inactive),58.3% (inactive),96.8% (inactive),115% (inactive),-80.9% (active),88.1% (inactive),51.7% (inactive),95.7% (inactive),109% (inactive),9.58% (active),62% (inactive),89.6% (inactive),51.3% (inactive),74.2% (inactive),87.8% (inactive),-3.2% (active),-46.4% (active),
O=C1OC(C(O)C(O)CO)C(O)=C1O (centres undefined),113% (inactive) and 98.1% (inactive),100% (inactive),111% (inactive) and 97.3% (inactive),94.4% (inactive) and 88.1% (inactive),96.8% (inactive) and 112% (inactive),89.5% (inactive),8.89% (active) and 80% (inactive),104% (inactive) and 74.9% (inactive),95% (inactive) and 97.2% (inactive),101% (inactive) and 96.9% (inactive),115% (inactive),99% (inactive) and 90.4% (inactive),94.2% (inactive),116% (inactive) and 101% (inactive),116% (inactive),109% (inactive) and 105% (inactive),136% (inactive) and 101% (inactive),96.8% (inactive),98.7% (inactive) and 88.2% (inactive),96.9% (inactive) and 100% (inactive)
CCc1cc(C)cc(O)c1,107% (inactive),99.4% (inactive),105% (inactive),106% (inactive),110% (inactive),91.7% (inactive),90.1% (inactive),108% (inactive),104% (inactive),116% (inactive),122% (inactive),100% (inactive),112% (inactive),112% (inactive),94.4% (inactive),124% (inactive),116% (inactive),128% (inactive),96.1% (inactive),103% (inactive)
CC[C@H](CC[C@@H](C)[C@H]1CC[C@H]2[C@@H]3CC=C4C[C@@H](O)CC[C@]4(C)[C@H]3CC[C@]12C)C(C)C,5.59% (active) and 96.6% (inactive),99.6% (inactive) and 101% (inactive),92.6% (inactive) and 103% (inactive),108% (inactive) and 101% (inactive),105% (inactive) and 107% (inactive),83.5% (inactive),18.7% (inactive) and 97% (inactive),102% (inactive),95.3% (inactive) and 106% (inactive),103% (inactive) and 107% (inactive),114% (inactive) and 103% (inactive),106% (inactive),106% (inactive) and 104% (inactive),115% (inactive) and 97.9% (inactive),104% (inactive),101% (inactive) and 97.6% (inactive),98.3% (inactive) and 101% (inactive),92.2% (inactive) and 99.1% (inactive),97.5% (inactive),103% (inactive) and 106% (inactive)
CN(C)CC1CCCCCC(CN(C)C)C1=O (centres undefined),97.2% (inactive),91.4% (inactive),116% (inactive),113% (inactive),106% (inactive),73.2% (inactive),-42.8% (active),106% (inactive),89.6% (inactive),-80.9% (active),16.3% (inactive),0.401% (active),-29.8% (active),86.2% (inactive),-5.99% (active),97% (inactive),76.8% (inactive),113% (inactive),53.1% (inactive),77.4% (inactive)
OCC1OC(O)C(O)C(O)C1O (centres undefined),102% (inactive),113% (inactive),155% (inactive),98.9% (inactive),100% (inactive),85.9% (inactive),85.7% (inactive),108% (inactive),110% (inactive),108% (inactive),120% (inactive),110% (inactive),180% (inactive),116% (inactive),124% (inactive),102% (inactive),102% (inactive),102% (inactive),114% (inactive),101% (inactive)
NC1CCC(C(=O)O)CC1 (centres undefined),111% (inactive) and 108% (inactive),104% (inactive) and 99.6% (inactive),117% (inactive) and 105% (inactive),100% (inactive) and 91.2% (inactive),98.9% (inactive) and 104% (inactive),83.3% (inactive) and 91.7% (inactive),97.4% (inactive) and 96% (inactive),107% (inactive) and 108% (inactive),102% (inactive) and 103% (inactive),105% (inactive) and 107% (inactive),108% (inactive) and 115% (inactive),107% (inactive) and 109% (inactive),115% (inactive) and 106% (inactive),97.3% (inactive) and 113% (inactive),112% (inactive) and 106% (inactive),105% (inactive),106% (inactive) and 110% (inactive),98.9% (inactive) and 102% (inactive),107% (inactive) and 113% (inactive),96.5% (inactive) and 99.3% (inactive)
CC(=O)Nc1ccc(S(N)(=O)=O)cc1,100% (inactive),107% (inactive) and 102% (inactive),113% (inactive) and 92.5% (inactive),89.4% (inactive) and 103% (inactive),102% (inactive) and 105% (inactive),96.6% (inactive),98.3% (inactive) and 80.4% (inactive),96% (inactive) and 103% (inactive),97.9% (inactive) and 94.5% (inactive),99.7% (inactive) and 102% (inactive),111% (inactive) and 113% (inactive),102% (inactive) and 110% (inactive),109% (inactive),102% (inactive) and 119% (inactive),115% (inactive),105% (inactive) and 115% (inactive),93.8% (inactive) and 92.8% (inactive),100% (inactive) and 101% (inactive),88.6% (inactive) and 94.9% (inactive),98.6% (inactive) and 103% (inactive)
COc1ccc(N/C=C/C2=[N+](C)c3ccccc3C2(C)C)c(OC)c1,79.8% (inactive),83% (inactive),102% (inactive),92.7% (inactive),96.3% (inactive),69.5% (inactive),89.9% (inactive),92.9% (inactive),88.9% (inactive),99.5% (inactive),102% (inactive),103% (inactive),85.5% (inactive),85.2% (inactive),97.4% (inactive),95.6% (inactive),86.2% (inactive),102% (inactive),99.5% (inactive),86.4% (inactive)
